Most compounds without a hit are left out; they make up all but 19% or so of the library.
MCF10A rerep: inducers of DNA re-replication in MCF 10A breast cells; MCF 10A DNA re-replication, Hoechst nuclear intensity, 48 h; Potency, µM (doses to about 46.1 µM), most hits filed as activators; 2.9% of 350,000 active; AID 624296; note: nearly all actives have a fitted effect of over 50% in size
DT40 TDP1 no CPT: qHTS for Inhibitors of human tyrosyl-DNA phosphodiesterase 1 (TDP1): qHTS in cells in absence of CPT | DT40 Tdp1-/- hTDP1 cells, no CPT, ATP luminescence, 48 h | Potency, µM (series often up to 46.2 µM), actives largely listed as inhibitors | 15% of 420,000 active | AID 686978, 2013; note: nearly all actives have a fitted effect of over 55% in size
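Seeded 400 DT40-hTDP1 cells/well (vehicle DMSO, no 20 nM CPT); pinned compounds; ≥48 hr at 37 °C; CellTiter-Glo luminescence as viability measure.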
SW480 rerep: inducers of DNA re-replication in SW480 colon cancer cells; 1.8% of 340,000 active; SW480 DNA re-replication, Hoechst DNA content imaging, 48 h; Potency, µM (highest dose often 46.1 µM), most hits filed as activators; note: nearly all actives have a fitted effect of over 55% in size
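First, 250 cells per well were seeded. Next, compound or vehicle (23 nL) was pinned in, plates sat 48 hr at 37 C. Finally Hoechst was added for 40 min before fluorescence scanning.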
TDP1 cell CPT: growth inhibition of DT40 Tdp1-/-;hTDP1 cells with camptothecin (screen for TDP1 inhibitors); 12% of 420,000 active; chicken DT40 Tdp1-/-;hTDP1 cells + 20 nM CPT, ATP luminescence, 48 h; AID 686979; Potency, µM (doses to about 46.2 µM), hits mostly inhibitors; note: nearly all actives have a fitted effect of over 55% in size
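Cell growth measured by CellTiter-Glo luminescence after a minimum 48 h, 37 C compound exposure with 20 nM CPT in Tdp1-knockout DT40 cells stably expressing hTDP1, seeded 400/well; qHTS titration format.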
IL1B secr inh: inhibitors of inflammasome signaling (IL-1 beta secretion). THP-1 LPS/ATP IL-1B secretion, AlphaLISA, 16 h; hits give low values. activity change, % at 57.5 µM. 4.7% of 360,000 active; in the data active = activity change below about -50%; inconclusive = mostly about -30% to -49%
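Secreted IL-1B measured by AlphaLISA bead assay after 16 h compound exposure of THP-1 cells; compounds (final up to 57.5 uM) added 1 h before LPS (250 ng/mL) and ATP (1.25 mM) stimulation; lower signal means less secretion.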
BCR signal inh: blocks chronic active B-cell receptor signaling. ABC-DLBCL IkBa-CBG/CBR reporter, luminescence ratio, 4 h. Potency, µM (highest dose often 46.1 µM), usual class: inhibitors. 0.05% of 340,000 active; active = well fitted inhibition curve with a large enough effect in the signal ratio, with a control signal flat, not every such curve was filed as active; inconclusive = small, poorly fitted or top-dose-only effect, or effect the other way, or a change in a side signal; the % refers to the signal ratio
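Compounds up to 46 uM were incubated four hours with TMD8 cells whose green CBG68 luciferase is fused to IkappaBalpha; red CBR luminescence normalised the signal, and concentration-effect curves were fitted to fusion, red and ratio data.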
Hits are given with their value. Unless noted, calls come from the whole dose curve; as a rule, active = well fitted curve in the direction sought with a large enough effect; inconclusive = small, poorly fitted or top-dose-only effect, or another doubt; inactive = no such curve, though single readings can be large; an effect the other way counts as inactive or inconclusive.

Screening COc1ccc(CNC(=O)CCCn2c(SCC(N)=O)nc3cc4c(cc3c2=O)OCO4)cc1 returned DT40 TDP1 no CPT inactive, TDP1 cell CPT inactive and BCR signal inh inactive.
For CCn1c(C)cc(/C=C2\NC(=O)N(Cc3ccc(Cl)cc3)C2=O)c1C the results were MCF10A rerep inconclusive, DT40 TDP1 no CPT inconclusive, SW480 rerep 14µM, TDP1 cell CPT inactive, IL1B secr inh inactive and BCR signal inh inactive.
For COc1ccc(C(C#N)CC(=O)c2ccc(OC)c(OCc3ccccc3)c2)cc1OC (stereo not drawn) the results were DT40 TDP1 no CPT 20.6µM, TDP1 cell CPT 14.6µM and IL1B secr inh inactive.
O=C(NC(=S)NNC(=O)c1ccccc1O)c1ccco1 was read as MCF10A rerep inactive, DT40 TDP1 no CPT 18µM, SW480 rerep inactive, TDP1 cell CPT 21µM, IL1B secr inh inactive and BCR signal inh inconclusive.
`CCOC(=O)N1CCC(N2CCN(c3cc(C)ccc3C)CC2)CC1` gave MCF10A rerep inactive, DT40 TDP1 no CPT inconclusive, SW480 rerep inactive, TDP1 cell CPT 29µM, IL1B secr inh inactive and BCR signal inh inactive.
`Nc1ncnc2c1ncn2[C@@H]1O[C@H](C(=O)Nc2ccc(C(=O)N3CCCCC3)cc2)[C@@H](O)[C@H]1O` gave DT40 TDP1 no CPT inactive, TDP1 cell CPT inactive and IL1B secr inh inactive.
`O=C1Nc2ccc(F)cc2C12OCCO2` gave MCF10A rerep inactive, DT40 TDP1 no CPT inactive, SW480 rerep inactive, TDP1 cell CPT inactive, IL1B secr inh inactive and BCR signal inh inactive.
CCOc1ccc(C(=O)NC(=S)Nc2ccc(N3CCC(C)CC3)cc2)cc1[N+](=O)[O-] was read as MCF10A rerep inconclusive, DT40 TDP1 no CPT 11.6µM, SW480 rerep inactive, TDP1 cell CPT inconclusive, IL1B secr inh inactive and BCR signal inh inconclusive.
`Brc1ccc2nc(-c3ccncc3)c(NC3CCCC3)n2c1` gave MCF10A rerep inactive, DT40 TDP1 no CPT inactive, SW480 rerep inconclusive, TDP1 cell CPT inconclusive, IL1B secr inh inactive and BCR signal inh inconclusive.
Screening COc1ccc(NC(=O)c2c(C)nn(Cc3ccccc3)c2Cl)cc1S(=O)(=O)N1CCOCC1 returned MCF10A rerep 2.06µM, DT40 TDP1 no CPT inactive, SW480 rerep inactive, TDP1 cell CPT inactive, IL1B secr inh inactive and BCR signal inh inactive.
O=C(Nc1nnc(-c2ccccc2Cl)o1)c1ccco1 was read as MCF10A rerep inactive, DT40 TDP1 no CPT inconclusive, SW480 rerep 12µM, TDP1 cell CPT inconclusive, IL1B secr inh inactive and BCR signal inh inconclusive.
Screening Cc1ccc(C(=O)NCCSCc2ccc(Cl)cc2Cl)cc1[N+](=O)[O-] returned MCF10A rerep inconclusive, DT40 TDP1 no CPT inconclusive, SW480 rerep inactive, TDP1 cell CPT inactive, IL1B secr inh -58 and BCR signal inh inconclusive.
Screening C1CCCCCC(NCCN2CCNCC2)CCCCC1 returned MCF10A rerep inconclusive, DT40 TDP1 no CPT 2.59µM, SW480 rerep inconclusive, TDP1 cell CPT 3.66µM, IL1B secr inh inconclusive and BCR signal inh inactive.
`CCN1C(=O)[C@H]2[C@@H](c3ccc(Cl)cc3)N3C(=O)CN(CC4CC4)C(=O)[C@@]3(Cc3ccccc3)[C@H]2C1=O` gave MCF10A rerep inactive, DT40 TDP1 no CPT inactive, SW480 rerep inactive, TDP1 cell CPT inactive, IL1B secr inh inactive and BCR signal inh inactive.
`O=C(C[n+]1cccc(Cl)c1)c1ccc(F)cc1` gave DT40 TDP1 no CPT inactive and TDP1 cell CPT inactive.
For CCOC(=O)Cn1nc(C)n(-c2c(C)cccc2C)c1=O the results were MCF10A rerep inactive, DT40 TDP1 no CPT inactive, SW480 rerep inactive, TDP1 cell CPT inactive, IL1B secr inh -62 and BCR signal inh inactive.
Screening Cc1cccc(C)c1NC(=O)C1(C)CSCC(=O)N1CCc1ccccc1F (stereo not drawn) returned DT40 TDP1 no CPT inconclusive, TDP1 cell CPT inactive and IL1B secr inh inactive.
C=C1C2=C(C(=O)N1OC)[C@@H](O)[C@@](C)(O)[C@@H](CCCCC)O2 was read as DT40 TDP1 no CPT 13µM, TDP1 cell CPT 14.6µM and IL1B secr inh -83.4.
For O=C(NCc1ccncc1)c1nnc(Cc2c(F)cccc2Cl)o1 the results were MCF10A rerep inactive, DT40 TDP1 no CPT inactive, SW480 rerep inactive, TDP1 cell CPT inactive, IL1B secr inh inactive and BCR signal inh inactive.
Cc1nn(C)c(=O)c(N)c1-c1cc(-c2ccc(Cl)c(Cl)c2)n[nH]1 was read as MCF10A rerep inconclusive, DT40 TDP1 no CPT 6.5µM, SW480 rerep inactive, TDP1 cell CPT 13µM, IL1B secr inh inactive and BCR signal inh inconclusive.
`CC(C)OC(=O)/C(=C\c1ccccc1)NC(=O)c1ccccc1` gave MCF10A rerep inactive, DT40 TDP1 no CPT inactive, SW480 rerep inactive, TDP1 cell CPT inactive, IL1B secr inh inactive and BCR signal inh inactive.
For Cc1ccc(C(=O)Nc2ccccc2C(=O)OCc2cc(=O)n3nc(C4CC4)sc3n2)cc1 the results were DT40 TDP1 no CPT inactive and TDP1 cell CPT inactive.
For O=C1NC(=O)/C(=C/c2ccc(-c3cc(C(=O)O)ccc3Cl)o2)S1 the results were MCF10A rerep inconclusive, DT40 TDP1 no CPT inactive, SW480 rerep inactive, TDP1 cell CPT inactive, IL1B secr inh inactive and BCR signal inh inactive.
CCOC(=O)C1(CCCc2ccccc2)CCN(C(=O)c2n[nH]c(CC)c2C)CC1 was read as DT40 TDP1 no CPT 13µM, TDP1 cell CPT 23µM and IL1B secr inh inconclusive.
For CCc1nc2c(OCc3ccccc3C)cccn2c1N(C)C(=O)C1CC1 the results were DT40 TDP1 no CPT 23.1µM, TDP1 cell CPT inconclusive and IL1B secr inh inactive.
Screening Cc1ccc(S(=O)(=O)N2CC(C(=O)O)=CC[C@H]2c2ccc3c(c2)OCO3)cc1 returned MCF10A rerep inactive, DT40 TDP1 no CPT inactive, SW480 rerep inactive, TDP1 cell CPT inactive, IL1B secr inh inactive and BCR signal inh inactive.
For CCOC(=O)CN[C@H]1CCC2C3CC=C4C[C@@H](O)CC[C@]4(C)C3CC[C@@]21C (stereo partly drawn) the results were MCF10A rerep inactive, DT40 TDP1 no CPT inconclusive, SW480 rerep inactive, TDP1 cell CPT inconclusive, IL1B secr inh inactive and BCR signal inh inactive.
CCOC(=O)c1ccc(NC(=O)CC2C(=O)N(c3ccccc3)C(=O)N2C2CCCCC2)cc1 (stereo not drawn) was read as DT40 TDP1 no CPT 16µM and TDP1 cell CPT 26µM.
For O=C(CCCCCNC(=S)Nc1ccccc1)C[N+](=O)[O-] the results were MCF10A rerep inactive, DT40 TDP1 no CPT inactive, SW480 rerep inactive, TDP1 cell CPT inactive, IL1B secr inh inactive and BCR signal inh inconclusive.
CCN(c1ccccc1)S(=O)(=O)c1cccc(C(=O)OCC(=O)c2c(N)n(C)c(=O)n(C)c2=O)c1 was read as MCF10A rerep inactive, DT40 TDP1 no CPT 18µM, SW480 rerep inactive, TDP1 cell CPT inconclusive and IL1B secr inh inactive.
For CCC1CN(C(=O)N2CCC(C(=O)N3CCN(c4cc(C)ccc4C)CC3)CC2)c2ccccc2O1 (stereo not drawn) the results were DT40 TDP1 no CPT 15µM and TDP1 cell CPT 16µM.
For COc1ccc(/C=N/Nc2nc(C)cc(-c3ccccc3)n2)cc1OC the results were MCF10A rerep inconclusive, DT40 TDP1 no CPT inconclusive, SW480 rerep inconclusive, TDP1 cell CPT inactive, IL1B secr inh inconclusive and BCR signal inh inconclusive.
